“And” between values parts separate entries of the source, which are not always exact repeats. Identical values can stand only once. Inconclusive results are not listed. Where a call stands in place of a potency, no number is given. The source made the active and inactive calls. Unless noted, the call rests on the fitted dose curve; in most records, active means well fitted curve in the direction sought with a large enough effect in the repeat runs; inconclusive means weak or mixed curves; inactive means no such curve, though single readings can be large; an effect the other way counts as inactive or inconclusive.
How the values were obtained:
[1] = qHTS assay to identify small molecule agonists of the constitutive androstane receptor (CAR) signaling pathway - cell viability counter screen (AID 1224836); further: nearly all actives have a fitted effect of over 45% in size
How it was run: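 Fluorescence from CellTiter-Fluor indicates live cells after 23 h exposure. The human hepatoma line expresses hCAR and a CYP2B6-2.2kb reporter. Incubation medium contains 0.75 uM PK11195 (final).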

[2] = qHTS assay to identify small molecule antagonists of the constitutive androstane receptor (CAR) signaling pathway - cell viability counter screen (AID 1224837); further: nearly all actives have a fitted effect of over 45% in size
How it was run: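 HepG2 cells stably carrying hCAR and CYP2B6-2.2kb reporter, stimulated with 50 nM CITCO and compounds at 15 concentrations for 23 h at 37 C. Viability measured by CellTiter-Fluor fluorescence.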

[3] = biological target: Nuclear receptor subfamily 1 group I member 3 (Homo sapiens) (UniProt Q14994); assay: qHTS assay to identify small molecule agonists of the constitutive androstane receptor (CAR) signaling pathway (AID 1224839); further: nearly all actives have a fitted effect of over 15% in size
Sequence of Nuclear receptor subfamily 1 group I member 3 (Homo sapiens) (Q14994 whole entry, looked up): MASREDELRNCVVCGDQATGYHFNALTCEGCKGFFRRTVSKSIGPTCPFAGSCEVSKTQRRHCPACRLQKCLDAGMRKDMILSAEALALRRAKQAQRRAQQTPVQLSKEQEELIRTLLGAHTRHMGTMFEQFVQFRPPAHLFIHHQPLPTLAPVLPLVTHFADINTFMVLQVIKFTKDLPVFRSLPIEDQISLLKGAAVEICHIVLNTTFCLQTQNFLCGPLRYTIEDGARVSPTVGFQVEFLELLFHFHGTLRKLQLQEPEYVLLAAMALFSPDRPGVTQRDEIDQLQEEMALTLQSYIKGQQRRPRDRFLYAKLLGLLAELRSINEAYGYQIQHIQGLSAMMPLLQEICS
How it was run: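 Stable hCAR/CYP2B6-2.2kb HepG2 line in DMEM with 10% FBS; compounds (15 concentrations) and 0.75 uM PK11195 final, 24 h at 37 C/5% CO2, then ONE-Glo luminescence after 30 min.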

[4] = qHTS assay to identify small molecule antagonists of the estrogen related receptor signaling pathway with the pleiotropic PPARgamma coactivator (PGC) from Tox21 10K library - cell viability counter screen (AID 1224840; active means well fitted cell-killing curve with a large enough effect in the repeat runs, not every such curve was filed as active; further: nearly all actives have a fitted effect of over 40% in size)
How it was run: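 PGC/ERR cells (2,000/well) plated 6 h, then compound-treated for 17.5 h at 37 C. Viability measured by CellTiter-Fluor fluorescence after 30 min at 37 C, multiplexed with the pathway assay.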

[5] = qHTS assay to identify small molecule agonists of the estrogen related receptor signaling pathway with the pleiotropic PPARgamma coactivator (PGC) from Tox21 10K library (AID 1224842); further: nearly all actives have a fitted effect of over 15% in size
How it was run: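 PGC/ERR reporter cells (NTP line) were seeded 2,000 per well, rested 6 h at 37 C/5% CO2, then pin-dosed with compounds in DMSO for 18 h at 37 C; luciferase read by One-Glo luminescence after 30 min at room temperature.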

[6] = qHTS assay to identify small molecule agonists of the hypoxia (HIF-1) signaling pathway - cell viability counter screen (AID 1224844; calls by dose curve; further: nearly all actives have a fitted effect of over 50% in size)
How it was run: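 HRE-bla ME-180 cells, 2,000/well in 0.5% dialyzed FBS medium, treated 17 h at 37C with compounds. Viability read in the same wells as the bla reporter, by CellTiter-Glo luminescence after 30 min at room temperature.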

[7] = biological target: Luciferin 4-monooxygenase (Photinus pyralis) (UniProt P08659); assay: qHTS assay to identify small molecule inhibitors of firefly luciferase (AID 1224835); further: nearly all actives have a fitted effect of over 25% in size
Sequence of Luciferin 4-monooxygenase (Photinus pyralis) (P08659 whole entry, looked up): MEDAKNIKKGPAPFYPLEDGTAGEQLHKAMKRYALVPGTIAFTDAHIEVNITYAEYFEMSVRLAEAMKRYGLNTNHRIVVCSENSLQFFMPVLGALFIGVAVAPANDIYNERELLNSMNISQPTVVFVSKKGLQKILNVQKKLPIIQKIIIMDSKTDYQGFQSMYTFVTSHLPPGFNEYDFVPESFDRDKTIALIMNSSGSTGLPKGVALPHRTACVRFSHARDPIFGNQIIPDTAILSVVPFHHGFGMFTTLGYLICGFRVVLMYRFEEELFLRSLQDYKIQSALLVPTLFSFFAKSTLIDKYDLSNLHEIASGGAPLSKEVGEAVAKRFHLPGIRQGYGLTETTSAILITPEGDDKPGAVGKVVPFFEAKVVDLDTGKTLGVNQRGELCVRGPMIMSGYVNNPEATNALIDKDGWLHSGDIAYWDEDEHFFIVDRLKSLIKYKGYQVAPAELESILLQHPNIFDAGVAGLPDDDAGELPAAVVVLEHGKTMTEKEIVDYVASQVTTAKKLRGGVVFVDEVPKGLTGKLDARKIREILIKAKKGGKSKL
How it was run: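 Quantitative HTS format; KM concentrations of both substrates. Purified P. pyralis FLuc activity quantified from luminescence images.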

[8] = qHTS assay to identify small molecule antagonists of the estrogen related receptor signaling pathway with the pleiotropic PPARgamma coactivator (PGC) from Tox21 10K library (AID 1224841; call rule not given here; further: actives are mostly falling curves and most rising ones were filed inactive; nearly all actives have a fitted effect of over 50% in size)
How it was run: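 PGC/ERR cell line, 2,000 cells/well, pre-incubated 6 hours at 37 C, then exposed to compounds for 18 hours at 37 C; luciferase read with One-Glo luminescence after 30 min at room temperature.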

[9] = biological target: Thyrotropin receptor (Homo sapiens) (UniProt P16473); assay: qHTS assay to identify small molecule agonists of the thyroid stimulating hormone receptor (TSHR) signaling pathway (AID 1224843; calls by dose curve; further: nearly all actives have a fitted effect of over 45% in size)
Sequence of Thyrotropin receptor (Homo sapiens) (P16473 whole entry, looked up): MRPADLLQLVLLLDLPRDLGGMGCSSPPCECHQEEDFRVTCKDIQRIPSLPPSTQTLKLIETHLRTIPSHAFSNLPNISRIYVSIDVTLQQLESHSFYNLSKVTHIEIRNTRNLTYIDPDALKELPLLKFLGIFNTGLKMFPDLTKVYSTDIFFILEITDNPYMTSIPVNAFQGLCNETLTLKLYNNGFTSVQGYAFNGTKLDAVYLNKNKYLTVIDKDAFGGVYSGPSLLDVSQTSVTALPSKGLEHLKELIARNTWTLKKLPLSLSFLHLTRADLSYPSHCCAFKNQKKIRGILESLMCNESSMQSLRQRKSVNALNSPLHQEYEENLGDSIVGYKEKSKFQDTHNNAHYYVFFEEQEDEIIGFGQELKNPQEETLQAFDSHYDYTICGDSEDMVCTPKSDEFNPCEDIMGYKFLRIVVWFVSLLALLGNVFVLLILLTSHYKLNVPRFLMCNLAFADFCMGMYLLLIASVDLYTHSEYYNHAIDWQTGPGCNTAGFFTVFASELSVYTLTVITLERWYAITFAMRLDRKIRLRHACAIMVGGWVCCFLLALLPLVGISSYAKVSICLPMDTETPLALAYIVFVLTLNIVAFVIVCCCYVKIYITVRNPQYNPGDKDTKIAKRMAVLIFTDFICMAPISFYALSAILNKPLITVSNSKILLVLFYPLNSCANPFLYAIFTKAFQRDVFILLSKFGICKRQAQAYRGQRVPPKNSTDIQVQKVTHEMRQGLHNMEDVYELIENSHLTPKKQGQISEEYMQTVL
How it was run: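 Cell line HEK293 with TSHR; density 800/well. Exposure 30 min RT. Readout HTRF cAMP (cAMP-d2/anti-cAMP-cryptate), 1 h RT before reading.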

[10] = biological target: Nuclear receptor subfamily 1 group I member 3 (Homo sapiens) (UniProt Q14994); assay: qHTS assay to identify small molecule antagonists of the constitutive androstane receptor (CAR) signaling pathway (AID 1224838); further: nearly all actives have a fitted effect of over 40% in size
How it was run: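 HepG2 cells stably carrying hCAR and a CYP2B6-2.2kb luciferase reporter, seeded 4 hrs before compound (15 concentrations). Stimulated with 50 nM CITCO for 24 hr at 37 C. ONE-Glo luminescence read after 30 min at room temperature.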
Potency means the concentration at half of the fitted maximal effect.

SMILES | Potency [1] | Potency [2] | Potency [3] | Potency [4] | Potency [5] | Potency [6] | Potency [7] | Potency [8] | Potency [9] | Potency [10]
Nc1cc(C(F)(F)F)ccc1S | inactive | inactive | inactive | inactive | inactive | inactive |  |  |  | 
OCCN1CCN(CC/C=C2/c3ccccc3Sc3ccc(C(F)(F)F)cc32)CC1 |  |  |  | 29.8 µM (active) | inactive | 21.3 µM (active) | inactive | 29.8 µM (active) | inactive | 
Clc1ccccc1C(c1ccccc1)(c1ccccc1)n1ccnc1 |  |  |  | 17.2 µM (active) | inactive |  | inactive | 5.45 µM (active) and 9.44 µM (active) | inactive | 
CCCCCCCCCCCCc1ccc(O)cc1 |  |  |  | 48.6 µM (active) | inactive | 24.5 µM (active) | inactive | 54.5 µM (active) | 27.3 µM (active) | 
CNc1ccc(O)cc1 |  |  |  |  | inactive | 21.8 µM (active) | 39.8 µM (active) |  |  | 
CSc1ccc(/C=C2/C(C)=C(CC(=O)O)c3cc(F)ccc32)cc1 | inactive | inactive | inactive | inactive | inactive | 10.7 µM (active) |  | inactive | inactive | inactive
Oc1cccc(-c2c3nc(c(-c4cccc(O)c4)c4ccc([nH]4)c(-c4cccc(O)c4)c4nc(c(-c5cccc(O)c5)c5ccc2[nH]5)CC4)C=C3)c1 | 5.96 µM (active) | 5.31 µM (active) | inactive | 10.6 µM (active) |  | inactive |  |  |  | inactive
c1ccc(CSCc2ccccc2)cc1 | inactive |  |  |  |  | inactive |  |  |  | inactive
CCCCCCCC[N+](CCCCCCCC)(CCCCCCCC)CCCCCCCC | 9.67 µM (active) | 9.67 µM (active) | inactive | 21.6 µM (active) | inactive | 13.8 µM (active) |  |  |  | 21.6 µM (active)
N#CSc1ccc(N)c([N+](=O)[O-])c1 | 48.9 µM (active) |  | inactive |  | inactive |  |  |  |  | 48.9 µM (active)
OCc1c[nH]c2ccccc12 | inactive | inactive | 30.6 µM (active) |  | inactive |  |  | 3.44 µM (active) |  | inactive
CCCCC(CC)COP(=O)(O)OCC(CC)CCCC (centres undefined) | inactive |  | inactive | inactive | inactive |  |  |  |  | inactive
COc1ccc(C(=O)/C(Br)=C\C(=O)O)cc1 |  | inactive |  |  | 24.3 µM (active) |  |  | inactive | inactive | inactive
Cc1onc(-c2ccccc2Cl)c1C(=O)N[C@@H]1C(=O)N2[C@@H]1SC(C)(C)[C@@H]2C(=O)O |  |  |  | inactive |  |  | inactive |  | inactive | 
